This is a sample that favours compounds with a hit; in the whole collection about 3.3% have one here.
SIRT5 block: blocks human SIRT5 desuccinylation of peptide. Q9NXA8. Purified SirT5, succinyl-peptide AMC, trypsin-coupled fluorescence. inhibition, % at 15 µM. actives 1.1% (n = 330,000); in the data active = inhibition above about 15%
GSIS activator: primary screen for activators of insulin secretion dependent on glucose, INS-1E cells, GLuc reporter luminescence | INS-1E GLuc reporter insulin secretion, 2-3 h | activation, % at 16.6 µM | actives 0.61% (n = 370,000) | AID 743287;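 active = lowest replicate activation of at least 40%, so every replicate reaches that level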;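 note: 0% = median of neutral control wells and 100% = median of IBMX positive control wells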
Casp6 inh: caspase-6 (human) enzyme inhibition; P55212; purified caspase-6, Z-VEID-R110 cleavage fluorescence; inhibition, % at 12.5 µM; actives 0.53% (n = 350,000); AID 686996;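 active = mean inhibition across replicates at least about 35%, with every replicate also reaching that limit, limit read from the data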;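 note: 0% = median of neutral control wells and 100% = no fluorescence left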
Target sequence (P55212 24-179 limits assumed): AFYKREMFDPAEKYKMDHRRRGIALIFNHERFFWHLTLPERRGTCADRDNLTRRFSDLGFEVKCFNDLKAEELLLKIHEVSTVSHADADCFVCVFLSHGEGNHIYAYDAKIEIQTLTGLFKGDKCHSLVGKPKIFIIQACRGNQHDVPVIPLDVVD
Target sequence (P55212 194-293 limits assumed): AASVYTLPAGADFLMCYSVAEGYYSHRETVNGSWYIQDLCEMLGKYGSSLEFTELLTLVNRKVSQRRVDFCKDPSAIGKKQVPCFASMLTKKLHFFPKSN
ERAP1 inh: inhibitors of human ERAP1 aminopeptidase; inhibition, % at 10.7 µM; actives 0.15% (n = 340,000); Q9NZ08; recombinant ERAP1, Leu-AMC fluorescence, 60 min;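 active = mean replicate inhibition of at least 30%, or all replicates individually reaching that 30% level; inactive = mean below 30% and not every replicate reaching it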;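 note: 0% = neutral control wells and 100% = L-leucinethiol positive control wells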
FGF22 binding: binders of recombinant human FGF22 by thermal shift | Q9HCT0 | SYPRO orange fluorescence; percent of sucrose octasulfate shift, DMSO zero | activity (Tm shift, normalised), % at 9.99 µM | actives 1.5% (n = 340,000);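 active = mean Tm shift, scaled 0 neutral to 100 positive control, at about 1.3% or above, every replicate too, limit read from the data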
Target sequence (Q9HCT0 whole entry, looked up): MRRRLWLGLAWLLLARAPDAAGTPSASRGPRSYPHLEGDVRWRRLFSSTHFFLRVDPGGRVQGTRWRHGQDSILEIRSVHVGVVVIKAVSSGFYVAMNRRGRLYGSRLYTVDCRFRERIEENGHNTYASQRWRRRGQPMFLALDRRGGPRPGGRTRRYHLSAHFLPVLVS
Active calls of the source: *; x = not tested or not shown; ! = a repeat was not active.

SMILES	SIRT5 block	GSIS activator	Casp6 inh	ERAP1 inh	FGF22 binding
CON(C)C(=O)CC(CNC(=O)OC(C)(C)C)c1ccc(Cl)cc1 (stereo unspecified)	21.5*	0.0	-1.0	-0.6	0.1
Oc1ccccc1N=Cc1c(O)ccc2ccccc12	23.1*	-17.4	-0.1	0.1	-0.1
COc1ccc(Nc2oc(-c3ccc(OC)cc3)nc2C#N)cc1	2.0	15.2	0.4	-0.3	0.5
COCC(=O)N1C[C@H](C)[C@@H](OC)CN(C)C(=O)c2ccc(NS(C)(=O)=O)cc2OC[C@H]1C	-2.6	16.0	x	x	-0.1
CCCNC(=O)C[C@H]1CC[C@H]2[C@@H](COC[C@H](O)CN2C(=O)c2ccccn2)O1	-1.2	17.5	0.7	0.9	0.0
COc1ccc(N2CCN(C(=O)c3nc4nc(C)cc(C)n4n3)CC2)cc1	1.4	0.3	2.0	-2.6	0.4
C[C@@H]1CNC(=O)c2c(C(=O)NCC(=O)OC(C)(C)C)ncn21	x	-2.0	-3.4	0.8	43.0*
Cc1cc(C(F)F)n2ncc(C(=O)O)c2n1	x	8.3	4.0	0.0	x
CC(C)(C)c1ccc2c(c1)C(=O)c1ccccc1C2=O	-3.5	-3.9	-1.7	6.2	0.1
COc1ccccc1CNC(=O)C[C@H]1CC[C@@H]2[C@H](COC[C@H](O)CN2Cc2cccc(-c3ccncc3)c2)O1	x	-7.6	x	x	0.0
Cc1noc(C)c1NC(=O)Nc1ccc2c(c1)C(=O)N(C)[C@@H]1CC[C@H](CC(=O)N(C)C)O[C@@H]1CO2	2.0	-3.9	0.5	1.8	0.0
CCC(=O)N1CC2(CN[C@H](CO)c3c2c2ccc(OC)cc2n3C)C1	x	-3.6	x	x	x
CCOn1c(=O)c(-c2cccc([N+](=O)[O-])c2)[n+]([O-])c2ccccc21	0.1	15.0	3.1	-3.3	43.8*
COc1ccc(NC(=O)Nc2ccc3c(c2)CC(=O)N([C@@H](C)CO)C[C@@H](C)[C@@H](CN(C)C(=O)Nc2ccc(C(F)(F)F)cc2)O3)cc1	x	-3.4	x	x	0.2
O=C(CCc1nnc(CCCc2ccccc2)o1)NCCN1CCOC1=O	-2.0	2.3	0.2	0.8	42.9*
COc1cccc(-c2cn(CC[C@@H]3CC[C@@H](NC(C)=O)[C@H](CO)O3)nn2)c1	3.3	-0.2	-2.9	-1.7	-0.4
O=C(O)CCc1ccc(-c2cccs2)n1CC(=O)Nc1ccccc1C(F)(F)F	-0.5	-9.6	1.5	-2.2	43.4*
CCCn1nc(C(=O)NC2CCCC2)c2ccccc2c1=O	-2.8	57.9*	2.7	1.6	0.0
C[C@@H]1CN([C@@H](C)CO)C(=O)c2cc(NC(=O)Nc3ccc4c(c3)OCO4)ccc2O[C@@H]1CN(C)Cc1ccc(C(F)(F)F)cc1	16.7*	x	4.5	0.0	-0.4
C[C@H](NC(=O)[C@@H]1[C@@H](CO)[C@@H]2Cn3c(ccc(C4=CCCC4)c3=O)[C@@H]2N1C)c1ccccc1	-8.9	9.0	1.0	0.9	x
COC(=O)c1sc(NC(=O)c2cccc([N+](=O)[O-])c2)c(C(N)=O)c1C	x	77.9*	x	x	x
C[C@H](CO)N1C[C@H](C)[C@H](CN(C)Cc2ccc(C(F)(F)F)cc2)OCCCC[C@H](C)Oc2ccc(NS(=O)(=O)c3cccs3)cc2C1=O	12.8	-2.0	2.3	1.3	-0.5
C/C(=C\c1ccccc1)C(=O)Nc1nccs1	-1.1	6.1	-1.0	9.9	-0.1
Cc1ccc(C(=O)N/N=C\c2ccc(OC(=O)c3cccc(F)c3)cc2)cn1	0.9	3.3	47.4*	0.4	-0.3
O=C(N/N=C/c1ccc([N+](=O)[O-])o1)C(=O)Nc1ccc(C(=O)O)cc1	2.9	4.6	6.7	13.1	0.0
SMILES	SIRT5 block	GSIS activator	Casp6 inh	ERAP1 inh	FGF22 binding
N/C(=N\OC(=O)c1ccc(=O)n(Cc2ccccc2)c1)c1ccccn1	-0.2	-17.1	0.0	3.6	42.9*
CCS(=O)(=O)N1CCC(C(=O)NCc2ccc(OC)cc2)CC1	-4.8	x	-0.2	0.7	43.3*
CCCC#Cc1ccc([C@H]2[C@@H](CO)N3C(=O)CN(C(=O)c4ccccc4)C[C@@H]23)cc1	-0.7	13.9	1.5	-1.3	x
O=C1N=c2ccccc2=C1c1sc(NS(=O)(=O)c2ccccc2)nc1O	0.7	0.5	19.7	11.2	0.9
Cc1ccc(C(=O)C2CCN(CC(=O)Nc3nc(C)cs3)CC2)cc1	18.6*	3.5	0.5	-3.6	0.1
CCC(=O)Nc1cc(-c2cc3ccccc3oc2=O)ccc1OC	-2.5	0.9	1.4	10.3	42.9*
O=c1c2cc(Cl)ccc2nc(-c2ccc(Cl)c(Cl)c2)n1O	-2.4	5.2	0.1	-2.7	-0.4
COc1ccc(CN(C)C[C@H]2OCCCC[C@H](C)Oc3ccc(NC(=O)Nc4ccc(F)cc4)cc3C(=O)N([C@@H](C)CO)C[C@@H]2C)cc1	-2.7	-30.9	2.3	-18.4	-0.5
C[C@H](CO)N1C[C@H](C)[C@@H](CN(C)S(=O)(=O)c2ccc3c(c2)OCCCO3)OCc2cn(nn2)CCCC1=O	-0.8	0.6	47.0*!	1.1	-0.3
COc1ccc(Cc2c(-c3cccc(Cl)c3)nc3ccc(C)cn23)c(C)c1	22.4*	7.5	-0.3	2.0	0.0
CN(C)CC(=O)N1[C@H](C#N)[C@H](c2ccccc2-c2ccc(C(=O)N(C)C)cc2)[C@H]1CO	x	-5.2	x	x	x
Cc1cc(C)c2nc(N3CCC(C(=O)NCC4CCCO4)CC3)sc2c1 (stereo unspecified)	27.5*	-12.8	3.0	2.4	-0.4
Cc1ccccc1-c1ccc2c(c1)O[C@@H](CN(C)C(=O)c1ccccn1)[C@H](C)CN([C@@H](C)CO)S2(=O)=O	-2.2	-8.6	0.9	-3.6	0.3
COC(=O)Cn1cc(C#N)c2ccccc21	x	69.7*	x	x	x
CN(C)CCn1c(NCc2ccc3c(c2)OCO3)nc2ccccc21	30.5*	18.3	-2.2	-3.7	0.2
COCCN(C[C@@H]1[C@@H](c2ccccc2)[C@H](CO)N1C(C)=O)C(=O)c1cccnc1	16.2*	0.9	-4.6	0.2	-0.9
CCCCCCCCN1C(=O)[C@H](CC(=O)NCCC(C)C)C[C@@]2(C(=O)OCC)CCCC=C12	20.9*	23.3	-4.6	-2.6	0.1
CC(=O)N(C)C[C@H]1Oc2cc(Br)ccc2S(=O)(=O)N([C@@H](C)CO)C[C@@H]1C	-1.1	15.4	-4.1	-1.3	0.2
Cc1ccccc1NC(=O)CCC(=O)N/N=C/c1cccnc1	5.0	13.6	2.2	-1.1	0.3
COc1ccc(-c2csc(-c3ccccc3)n2)c(OC)c1	-4.6	-7.4	x	-1.2	43.1*
C[C@H](CO)N1C[C@H](C)[C@H](CN(C)Cc2ccncc2)Oc2c(NS(=O)(=O)c3ccc(F)cc3)cccc2C1=O	-1.6	21.0	1.6	0.3	0.0
Cc1ccc(S(=O)(=O)N(C)C[C@H]2OCc3ccccc3-c3ccccc3C(=O)N([C@H](C)CO)C[C@H]2C)cc1	14.8	-20.8	-2.4	-2.1	0.0
